Source: the supplement of paper PMC3484114
± gives the standard deviation.

What follows are compounds tested on OVCAR-3-derived ovarian cancer stem-like cells (spheroids) (assay: cell growth relative to untreated control; higher = more growth (less inhibition)). Details: 2.29 µM; 96 h.
Summary of the method: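 Viability of stem-like cells from OVCAR-3 spheroids was assessed with TOX8 resazurin fluorescence at ex 560/em 590 nm. The cells had been trypsin-dissociated, seeded at 50,000 cells/mL in stem cell medium in ultra-low attachment 96-well plates and preincubated 24 h, then treated with compounds at 2.29 uM for 96 h at 37°C, 5% CO2, in 4 replicate wells, with fluorescence read after 4 h. Results were converted to percent growth against untreated wells after blank subtraction and Grubbs outlier removal.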

Row | SMILES | cell growth
1 | CCCCCn1cc2c3c(cccc31)C1C=C(C)CN(C)[C@@H]1C2.Cc1ccc(C(=O)OC(C(=O)O)C(OC(=O)c2ccc(C)cc2)C(=O)O)cc1 (centres undefined) | 78.9 ± 11%
2 | COC1CC(CC2CCC(C)C(C(C)C(=O)O)O2)OC2(OC(C)(C3CCC(C)(C4OC(C5OC(O)(CO)C(C)CC5C)CC4C)O3)CC2C)C1C (centres undefined) | 64.5 ± 48%
3 | COc1cc(C2c3cc4c(cc3C(O)C3COC(=O)C23)OCO4)cc(OC)c1OC (centres undefined) | 31 ± 5.3%
4 | N[C@@H](CN(O)N=O)C(=O)O | 105 ± 19%
5 | c1csc(C[N+]23CN4CN(CN(C4)C2)C3)c1 | 108 ± 17%
6 | O=C1NC(=S)NC(=O)C1C(=O)Nc1ccccc1 | 23.7 ± 5.9%
7 | COc1cc([C@@H]2c3cc4c(c(O)c3C[C@H]3COC(=O)[C@@H]32)OCO4)cc(OC)c1OC | 31.1 ± 4.7%
8 | C=Cc1cc(OC)c2c(c1)c(=O)oc1c2cc(OC)c2c(O)ccc(C3OC(C)C(O)C(C)(O)C3O)c21 (centres undefined) | 8.6 ± 6%
9 | NP(=O)(Oc1c2occc2cc2ccc(=O)oc12)N(CCCl)CCCl (centres undefined) | 72.2 ± 18%
10 | CC(=O)[O][Pb]([O]C(C)=O)([c]1ccccc1)[c]1ccccc1 | 80.2 ± 14%
11 | C[C@H]1CCC/C=C/[C@@H]2C[C@H](O)C[C@H]2[C@H](O)/C=C/C(=O)O1 | 15 ± 2.5%
12 | CC(=O)[O][Hg][c]1c(C)c(C)c(C)c(C)c1C | 94.5 ± 28%
13 | C[n+]1ccc(-c2cc[n+](C)cc2)cc1 | 101 ± 11%
14 | Cc1c(N)nc([C@H](CC(N)=O)NC[C@H](N)C(N)=O)nc1C(=O)N[C@H](C(=O)N[C@H](C)[C@@H](O)[C@H](C)C(=O)N[C@H](C(=O)NCCc1nc(-c2nc(C(=O)NCCC[S+](C)C)cs2)cs1)[C@@H](C)O)[C@@H](OC1OC(CO)C(O)C(O)C1OC1OC(CO)C(O)C(OC(N)=O)C1O)c1cnc[nH]1 (some centres undefined) | 53 ± 10%
